Assay results published in ChEMBL document CHEMBL3988442, “University of Dundee, Small-Polar-MMV Screening Library” (2021).
Among all 48,000 compounds or so, about 13,000 (27%) showed an effect of 50% or more. The list shows a part of the results.

The compounds below were run on Wolbachia pipientis (assay: Anti-Wolbachia Cell-Based Screen). Conditions: 5 µM.
Format: functional
Parameters: scale not given: in the data most compounds retested in dose-response had high values

Row | SMILES | Percent Effect
1 | O=C(NC1CC1)[C@@H]1CCO[C@@H]2CCN(C3CCOCC3)C[C@@H]21.O=C(O)C(F)(F)F | -4.22%
2 | CCCc1nc(C(C)(C)NC(=O)c2ccnn2C)no1 | 9.786%
3 | C/C(=C/c1ccccc1)CNCc1cccc(C(N)=O)c1 | -6.417%
4 | COc1c(C2CCCN2C(=O)c2cnc[nH]2)c(C)nn1C (configuration not stated) | 99.16%
5 | COc1ccc(CC(C)(O)CNC(=O)c2cccs2)cc1 (configuration not stated) | 9.514%
6 | CCCNC(=O)C1CCN(Cc2csc(C(C)(C)C)n2)CC1 | -3.863%
7 | CCCc1cc(C(=O)N2CCCC(n3ccnc3C)C2)[nH]n1 (configuration not stated) | -7.935%
8 | Cn1cc(CN2CCS(=O)(=O)C(C)(C)C2)cn1 | 112.3%
9 | COc1cc2c(c(OC)c1OC)CCN(CCN1CCCCC1)CC2 | 112.9%
10 | CCCC(=O)NC1CCCN(Cc2cccs2)C1 (configuration not stated) | 90.44%
11 | CC(C)CNC(=O)c1ccc(NC(=O)NCC2CC2)cc1Cl | -12.02%
12 | O=C(c1cc(Cl)ccc1OC1CCN(C2CCCC2)CC1)N1CC(O)C1 | 4.812%
13 | O=C(c1cccs1)N1CC[C@H]2C[C@@H](c3nnc(C4CC4)o3)O[C@@H]2C1 | 88.85%
14 | O=C(c1cc(COc2ccc3c(c2)OCO3)[nH]n1)N1CCSCC1 | 4.191%
15 | CC(=O)N1CCc2c(nc(-c3ccncc3)nc2N(C)CC(O)CO)C1 (configuration not stated) | 4.037%
16 | Cn1cc(-c2ncnc3c2CCN(C(=O)N2CCOCC2)CC3)cn1 | -0.924%
17 | CC(=O)Nc1cc(CN(C)C)ccc1C | -5.311%
18 | COc1ccccc1CNc1ncc(-c2cc(C)no2)c(C(C)C)n1 | 92%
19 | c1cncc(COCC2CN(Cc3ccsc3)Cc3ccnn3C2)c1 (configuration not stated) | -8.281%
20 | CCC(=O)NCC(CC)Oc1cccc(F)c1 (configuration not stated) | -9.029%
21 | Cc1nnc(C(C)Nc2ccc(OCCc3ccccc3)nc2)o1 (configuration not stated) | -0.9062%
22 | Cc1ccc(CN2CCCC3(CCC(=O)N3)CC2)s1.O=C(O)C(F)(F)F (configuration not stated) | 3.95%
